Measurements from the supplement of paper PMC9262897, “Low-cost anti-mycobacterial drug discovery using engineered E. coli” (Nature Communications, 2022).
Structures can show the parent of a compound that is named as a salt. ± gives the standard deviation of the averaged measurements.

Tests used:
Assay in all cases: growth (OD600 after 10 h); higher = more growth (less inhibition)
[1] = system: E. coli TESEC Alr+ wild-type control; conditions: compound 0.1 mM; raw OD600 reference: median of DMSO wells 0.241, cell-free background 0.041
Description: (§1)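 TESEC Mtb Alr E. coli, or the Alr+ wild-type control, in 384-well plates with Prestwick library compounds at 0.1 mM and 1% DMSO, across arabinose induction levels of 1E3 to 1E7 nM. Growth is read as OD600 after 10 h at 37 °C in triplicate biological replicates.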

E. coli TESEC Mtb Alr [2] = conditions: compound 0.1 mM
Description: as §1

E. coli TESEC Mtb Asd = conditions: compound 0.1 mM
Description: (§2)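 TESEC E. coli strains in which the native enzyme is deleted and replaced by arabinose-inducible Mtb Asd, DapB, CysH or TrpD, each grown in its selective medium. Strains were screened against the Prestwick library at 0.1 mM and 1% DMSO in 384-well format at low and high arabinose induction. Growth is read as OD600 after 10 h in triplicate.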

E. coli TESEC Mtb DapB = conditions: compound 0.1 mM
Description: as §2

[3] = system: E. coli TESEC Alr+ wild-type control; conditions: compound 0.1 mM; raw OD600 reference: median of DMSO wells 0.49, cell-free background 0.052
Description: (§3)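 TESEC Mtb Alr E. coli (ΔaraC ΔtolC ΔentC Δalr ΔdadX, arabinose-inducible Mtb Alr) or the Alr+ wild-type control strain, grown in defined M9-fructose medium without D-alanine in 96-well plates with Prestwick library compounds at 0.1 mM and 1% DMSO. Low Alr induction is 0.1 µM arabinose and high induction is 10 mM arabinose.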

E. coli TESEC Mtb Alr [4] = conditions: compound 0.1 mM; remark: listed apart in the source
Description: as §3

[5] = arabinose 1000 nM, raw OD600 reference: median of DMSO wells 0.294, cell-free background 0.041
[6] = arabinose 10000 nM, raw OD600 reference: median of DMSO wells 0.264, cell-free background 0.041
[7] = arabinose 100000 nM, raw OD600 reference: median of DMSO wells 0.201, cell-free background 0.041
[8] = arabinose 1000000 nM, raw OD600 reference: median of DMSO wells 0.193, cell-free background 0.041
[9] = arabinose 10000000 nM, raw OD600 reference: median of DMSO wells 0.146, cell-free background 0.041
[10] = arabinose induction (level): High, raw OD600 reference: median of DMSO wells 0.331, cell-free background 0.041
[11] = arabinose induction (level): Low, raw OD600 reference: median of DMSO wells 0.417, cell-free background 0.041
[12] = arabinose induction (level): High, raw OD600 reference: median of DMSO wells […], cell-free background 0.041
[13] = arabinose induction (level): Low, raw OD600 reference: median of DMSO wells 0.227, cell-free background 0.041
[14] = arabinose 100 nM, raw OD600 reference: median of DMSO wells 0.413, cell-free background 0.052
[15] = arabinose 10000000 nM, raw OD600 reference: median of DMSO wells […], cell-free background 0.052

Compound | growth [1] | growth (E. coli TESEC Mtb Alr [2]; [5]) | growth (E. coli TESEC Mtb Alr [2]; [6]) | growth (E. coli TESEC Mtb Alr [2]; [7]) | growth (E. coli TESEC Mtb Alr [2]; [8]) | growth (E. coli TESEC Mtb Alr [2]; [9]) | growth (E. coli TESEC Mtb Asd; [10]) | growth (E. coli TESEC Mtb Asd; [11]) | growth (E. coli TESEC Mtb DapB; [12]) | growth (E. coli TESEC Mtb DapB; [13]) | growth [3] | growth (E. coli TESEC Mtb Alr [4]; [14]) | growth (E. coli TESEC Mtb Alr [4]; [15])
COC(=O)C1=C(C)NC(C)=C(C(=O)OC2CCCN(Cc3ccccc3)C2)C1c1cccc([N+](=O)[O-])c1 (centres undefined) [Benidipine hydrochloride] | 0.184 ± 0.005 | 0.148 ± 0.005 | 0.177 ± 0.012 | 0.168 ± 0.011 | 0.107 ± 0.0056 | 0.119 ± 0.024 | 0.162 ± 0.0021 | 0.157 ± 0.0085 | 0.17 ± 0.022 | 0.192 ± 0.016 | 0.295 ± 0.015 | 0.353 ± 0.018 | 0.122 ± 0.028
O=C1Cc2cc(CCN3CCN(c4nsc5ccccc45)CC3)c(Cl)cc2N1 [Ziprasidone  Hydrochloride] | 0.133 ± 0.0045 | 0.174 ± 0.008 | 0.249 ± 0.0058 | 0.195 ± 0.0098 | 0.179 ± 0.0086 | 0.201 ± 0.0095 | 0.418 ± 0.051 | 0.363 ± 0.035 | 0.222 ± 0.027 | 0.308 ± 0.076 | 0.427 ± 0.011 | 0.378 ± 0.0087 | 0.338 ± 0.013
Cc1ccc(-c2ncc(Cl)cc2-c2ccc(S(C)(=O)=O)cc2)cn1 [Etoricoxib] | 0.17 ± 0.0023 | 0.241 ± 0.006 | 0.213 ± 0.0045 | 0.184 ± 0.014 | 0.15 ± 0.0079 | 0.161 ± 0.0033 | 0.266 ± 0.076 | 0.241 ± 0.0033 | 0.204 ± 0.031 | 0.261 ± 0.029 | 0.388 ± 0.0074 | 0.414 ± 0.0091 | 0.281 ± 0.018
COc1cc([C@@H]2c3cc4c(cc3[C@@H](O[C@@H]3O[C@@H]5CO[C@@H](C)O[C@H]5[C@H](O)[C@H]3O)[C@H]3COC(=O)[C@H]23)OCO4)cc(OC)c1O [Etoposide] | 0.0715 ± 0.0031 | 0.0527 ± 0.0019 | 0.04273 ± 0.00025 | 0.0604 ± 0.0031 | 0.0501 ± 0.00056 | 0.1106 ± 0.0011 | 0.112 ± 0.015 | 0.0831 ± 0.013 | 0.113 ± 0.0098 | 0.0846 ± 0.011 | 0.142 ± 0.0036 | 0.129 ± 0.02 | 0.0985 ± 0.018
CCCN(CCC)CCc1cccc2c1CC(=O)N2 [Ropinirole HCl] | 0.239 ± 0.0025 | 0.301 ± 0.0083 | 0.251 ± 0.0073 | 0.195 ± 0.025 | 0.18 ± 0.009 | 0.146 ± 0.0056 | 0.379 ± 0.066 | 0.441 ± 0.035 | 0.198 ± 0.013 | 0.211 ± 0.025 | 0.443 ± 0.028 | 0.408 ± 0.01 | 0.366 ± 0.0066
Clc1ccc(C(Cn2ccnc2)OCc2ccsc2Cl)c(Cl)c1 (centres undefined) [Tioconazole] | 0.04147 ± 0.00032 | 0.0412 ± 0.0011 | 0.0461 ± 0.00071 | 0.04173 ± 0.00029 | 0.0443 ± 0.00052 | 0.04223 ± 0.00035 | 0.0476 ± 0.0011 | 0.0482 ± 0.0016 | 0.0486 ± 0.00086 | 0.0575 ± 0.017 | 0.0501 ± 0.00075 | 0.0561 ± 0.0097 | 0.051 ± 0.00017
C=C1/C(=C\C=C2/CCC[C@]3(C)[C@@H]([C@H](C)CCCC(C)C)CC[C@@H]23)C[C@@H](O)C[C@@H]1O [Alfacalcidol] | 0.0884 ± 0.006 | 0.0977 ± 0.004 | 0.051 ± 0.0012 | 0.143 ± 0.018 | 0.065 ± 0.0018 | 0.121 ± 0.002 | 0.219 ± 0.033 | 0.301 ± 0.066 | 0.234 ± 0.012 | 0.226 ± 0.018 | 0.146 ± 0.0019 | 0.4206 ± 0.0018 | 0.149 ± 0.023
CCN(CC)C(=O)N1CCN(C)CC1 [Diethylcarbamazine citrate] | 0.255 ± 0.0031 | 0.274 ± 0.031 | 0.275 ± 0.015 | 0.196 ± 0.017 | 0.191 ± 0.0045 | 0.148 ± 0.0047 | 0.333 ± 0.092 | 0.487 ± 0.02 | 0.188 ± 0.0069 | 0.226 ± 0.025 | 0.549 ± 0.066 | 0.411 ± 0.0087 | 0.33 ± 0.014
